IDE exosite FP: displaces the probe from the exo-site of human IDE; z-score at 20 µM; P14735; 17,000 tested, 6.3% active; AID 1259349; purified IDE, FL-6b probe fluorescence polarization; active compounds read low;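 active means z-score of -3 or lower, meaning strong loss of probe binding signal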;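 further: His-tagged human IDE residues 42-1019 made in E. coli with 30 nM FL-6b probe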
* marks the source's active call; other numbers are inactive results; ! = not confirmed by another sample. The full list was thinned out, with hits kept by preference.

SMILES	IDE exosite FP
O=C(Nc1ccc(F)cc1)N1CC(=O)N2[C@H](CO)[C@@H](c3ccc(C#Cc4cccnc4)cc3)[C@@H]2C1	1.3
O=C(c1ccc(F)cc1)N1CC(=O)N2[C@H](CO)[C@@H](c3ccc(C#CC4CCCCC4)cc3)[C@H]2C1	4.1
CN1CCCCN2[C@H](CO)[C@@H](c3ccc(/C=C/c4ccccc4)cc3)[C@H]2C1	-5.4*
COCC#Cc1ccc([C@@H]2[C@H]3CN(C(=O)Nc4ccc(F)cc4)CC(=O)N3[C@H]2CO)cc1	3.2
Cc1ccccc1-c1ccc([C@@H]2[C@@H](CO)N3C(=O)CN(C(=O)c4ccc(F)cc4)C[C@H]23)cc1	-0.12
CCC(=O)Nc1ccc2c(c1)OC[C@@H](C)N(Cc1ccccc1)C[C@@H](C)[C@@H](OC)CN(C)C2=O	2.3
Cc1ccccc1S(=O)(=O)N1CCCCN2[C@@H](CO)[C@H](c3ccc(-c4cccnc4)cc3)[C@@H]2C1	2.3
Cn1cnc(S(=O)(=O)N2CCCCN3[C@@H](CO)[C@@H](c4ccc(-c5ccc(F)cc5)cc4)[C@@H]3C2)c1	-2.1
COc1cccc(C#Cc2ccc([C@H]3[C@H]4CN(C(=O)c5ccncc5)CC(=O)N4[C@H]3CO)cc2)c1	-1.6
O=C(NC[C@@H]1N[C@@H](CO)[C@H]1c1ccccc1)c1ccccc1F	1.1
O=C1CN(Cc2ccccc2)C[C@@H]2[C@H](c3ccc(Br)cc3)[C@@H](CO)N12	-1.1
CCC(=O)N1CCCCN2[C@@H](CO)[C@@H](c3ccc(C#Cc4ccccc4F)cc3)[C@@H]2C1	-8.2*
CS(=O)(=O)N1[C@H](C#N)[C@@H](c2ccc(-c3ccccc3F)cc2)[C@@H]1CO	-3*
CCCC#Cc1ccc([C@@H]2[C@@H](CO)N3CCCCN(CC4CCOCC4)C[C@H]23)cc1	0.69
CCC(=O)N1CC(=O)N2[C@H](CO)[C@H](c3ccc(C#CC(C)C)cc3)[C@@H]2C1	3.6
O=C(c1cnccn1)N1CC(=O)N2[C@H](C1)[C@H](c1ccc(-c3ccccc3)cc1)[C@@H]2CO	0.43
N#C[C@H]1[C@@H](c2ccccc2)[C@@H](CO)N1S(=O)(=O)c1ccc(F)cc1	5
CC(C)C#Cc1ccc([C@H]2[C@@H](CO)N3C(=O)CN(C(=O)Cc4cccnc4)C[C@@H]23)cc1	2.2
COc1ccc2c3c(n(C)c2c1)[C@H](CO)N(Cc1cccc(Cl)c1)CC31CCN(C(=O)C2CC2)CC1	-1.6
Cc1ccccc1S(=O)(=O)N1CC(=O)N2[C@H](CO)[C@@H](c3ccc(C#CC4CC4)cc3)[C@H]2C1	1.4
COc1cccc(C#Cc2ccc([C@H]3[C@H](CO)N4C(=O)CN(C(=O)C5CC5)C[C@@H]34)cc2)c1	-4.6*
N#C[C@@H]1[C@@H](c2ccccc2)[C@@H](CO)N1C(=O)c1cccnc1	6.3
O=C(Nc1ccccc1F)N1CC(=O)N2[C@H](CO)[C@@H](c3ccc(C#Cc4ccc(F)cc4)cc3)[C@H]2C1	3.2
COc1ccccc1C#Cc1ccc([C@@H]2[C@H](CO)N3CCCCN(C(=O)C4CCC4)C[C@@H]23)cc1	-11*
CN(C)C(=O)c1ccc(-c2ccc(C3[C@H]4CNC[C@@H]3N4Cc3ccccn3)cc2)cc1 (some centres not stated)	0.14
SMILES	IDE exosite FP
COc1ccccc1-c1ccc([C@@H]2[C@@H](C#N)N(C(=O)C3CC3)[C@@H]2CO)cc1	-17*
CCCNC(=O)C[C@H]1CC[C@@H]2[C@H](COC[C@@H](O)CN2Cc2ccncc2)O1	-0.15
O=C(Nc1ccccc1)N1CCCCN2[C@H](CO)[C@H](c3ccc(C4=CCCCC4)cc3)[C@@H]2C1	2.8
O=C(Cc1cccnc1)N1CC(=O)N2[C@@H](CO)[C@H](c3ccc(C4=CCCC4)cc3)[C@@H]2C1	1
C/C=C/c1ccc(C2[C@H]3CNC[C@@H]2N3S(=O)(=O)c2cn(C)cn2)cc1 (some centres not stated)	3.9
N#C[C@H]1[C@@H](c2ccccc2C2=CCCC2)[C@H](CO)N1C(=O)NC1CCCCC1	-1.4
O=C(c1ccncc1)N1CC(=O)N2[C@H](CO)[C@H](c3ccc(-c4ccccc4)cc3)[C@@H]2C1	2.2
CC(=O)N1[C@H](CO)[C@@H](c2ccccc2)[C@@H]1CN(C)C(=O)c1ccccc1F	0.9
COc1ccc(-c2ccc([C@@H]3[C@H]4CN(C(=O)c5ccc(F)cc5)CCCCN4[C@H]3CO)cc2)cc1	1.5
C[C@@H]1CN([C@@H](C)CO)C(=O)c2cc(/C=C/c3ccccc3)cnc2O[C@H]1CN(C)S(=O)(=O)c1ccccc1F	-3.4*
CC(C)(C)[S@](=O)N1Cc2cc(C(=O)N[C@H]3CCN(Cc4ccccc4)C3)nc(-c3cccc(-c4cccnc4)c3)c2[C@@H]1CCO	1.7
COc1ccccc1-c1ccc([C@H]2[C@@H](C#N)N(C(=O)C3CCOCC3)[C@H]2CO)cc1	-6.9*
COCC(=O)N1CC(=O)N2[C@H](CO)[C@H](c3ccc(-c4ccccc4F)cc3)[C@@H]2C1	-2.3
COc1cccc(C#Cc2ccc([C@@H]3[C@@H](CO)N4C(=O)CN(C(=O)Cc5cccnc5)C[C@H]34)cc2)c1	-2.3
COc1ccc2c3c([nH]c2c1)[C@H](CO)N(C(C)=O)CC31CCN(C(C)=O)CC1	-0.41
COc1ccc(S(=O)(=O)N2[C@@H]3CNC[C@H]2C3c2ccc(-c3ccncc3)cc2)cc1 (some centres not stated)	3.1
COc1cccc(-c2ccc([C@H]3[C@H]4CN(C(=O)c5ccncc5)CC(=O)N4[C@H]3CO)cc2)c1	1.6
CCCNC(=O)N1[C@H](CO)[C@@H](c2ccccc2)[C@@H]1C#N	2.2
CN(C)CC(=O)N1CCCCN2[C@H](CO)[C@H](c3ccc(-c4ccccc4)cc3)[C@H]2C1	2.3
N#C[C@H]1[C@H](c2ccccc2-c2ccccc2F)[C@H](CO)N1C(=O)C1CCC1	-1.8
CN1C(=O)c2cc(NC(=O)Nc3ccccc3Cl)ccc2OC[C@H]2O[C@H](CC(=O)NCCCN3CCOCC3)CC[C@@H]21	-14*
Cc1ccccc1-c1ccc(C2[C@@H]3CN(C(=O)NC4CCCCC4)C[C@H]2N3)cc1 (some centres not stated)	-8.2*!
O=C(Nc1ccccc1)N1CCCCN2[C@H](CO)[C@@H](c3ccc(C#Cc4ccccn4)cc3)[C@@H]2C1	-0.6
CN(C)C(=O)c1cccc(-c2ccc([C@@H]3[C@@H](CO)N(C(=O)C4CCC4)[C@H]3C#N)cc2)c1	1.7
C/C=C/c1ccc(C2[C@H]3CNC[C@@H]2N3C(=O)Nc2ccccc2Cl)cc1 (some centres not stated)	0.32
O=C(C1CCCCC1)N1CC(=O)N2[C@@H](CO)[C@H](c3ccc(-c4ccccc4F)cc3)[C@@H]2C1	-1.2
O=C(Nc1ccccc1F)N1[C@@H]2CNC[C@H]1C2c1ccc(-c2ccncc2)cc1 (some centres not stated)	1.8
CC(=O)N1CCCCN2[C@@H](CO)[C@H](c3ccc(-c4cccc(C)c4)cc3)[C@@H]2C1	-3.2*
COCC(=O)Nc1ccc2c(c1)C(=O)N(C)C[C@@H](OC)[C@H](C)CN(C(=O)c1ccncc1)[C@H](C)CO2	-0.7
N#Cc1ccc(-c2ccc([C@@H]3[C@H](CO)N4C(=O)CNC[C@@H]34)cc2)cc1	-1.4

From PubChem BioAssay
